{"source": "PubChem BioAssay (NCI)", "note": "The panel holds about 83,000 compounds, 20% with a hit somewhere; the sample as a whole holds those more often.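 48-hour exposure, single concentration, 96-well plates; percent growth endpoint where 0 means no net growth. Active: below 10.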 A number with no mark means an inactive call. Active and inactive are the calls of the source.", "data": [{"system": "CAKI-1 renal", "assay": "NCI-60 one-dose screen, 48 h (100 = growth as untreated, 0 = no growth, -100 = all killed)", "details": "10 µM unless noted", "values": [{"smiles": "c1ccc2c(Cc3csc4ccccc34)csc2c1", "growth": "81.2%"}, {"smiles": "COc1ccc(-c2[nH]nc(N)c2-c2cc(OC)c(OC)c(OC)c2)cc1", "growth": "5.73% (active)"}, {"smiles": "Cc1nc2ccc(Nc3nc(NCCN4CCOCC4)nc(Nc4ccc(F)cc4)n3)cc2n1Cc1ccccc1", "growth": "55.6%"}, {"smiles": "COc1ccc(C2CC(c3ccc(Nc4ccnc5cc(Cl)ccc45)cc3)=NN2c2ccccc2)cc1", "note": "(configuration not stated)", "growth": "85.1%"}, {"smiles": "CCCCn1c(C)nc2cc(Nc3nc(Cl)nc4nc[nH]c34)ccc21", "growth": "76.1%"}, {"smiles": "COc1ccc(C(=O)/C=C/c2cn(-c3ccccc3)nc2-c2cccc(Nc3ccnc4cc(Cl)ccc34)c2)cc1", "growth": "94.3%"}, {"smiles": "Clc1ccc(Nc2ncnc3c2sc2ncccc23)c(Cl)c1", "growth": "15.1%"}, {"smiles": "Nc1nonc1-c1nc2ccccc2n1Cc1ccc(F)cc1", "growth": "35.9%"}, {"smiles": "CC(C)(C)c1ccc(Cn2c(-c3nonc3N)nc3ccccc32)cc1", "growth": "62.2%"}, {"smiles": "COC1=CC(c2ccc[nH]2)=N/C1=C\\c1[nH]c(C)c(C(=O)CCCCCCCCC(=O)O[C@H]2CC[C@H]3C4CCc5cc(O)ccc5C4CC[C@]23C)c1C", "note": "(some centres not stated)", "growth": "40.5%"}, {"smiles": "Fc1ccc(-c2ccnc3nc(-c4ccncc4)nn23)cc1", "growth": "92.1%"}, {"smiles": "COc1cc(C2CC(c3cccc(Nc4ccnc5cc(Cl)ccc45)c3)=NN2c2ccccc2)cc(OC)c1OC", "note": "(configuration not stated)", "growth": "8.35% (active)"}, {"smiles": "COc1cc(C2CC(c3ccc(Cl)cc3)=NN2C=O)ccc1OS(=O)(=O)c1ccc(C)cc1", "note": "(configuration not stated)", "growth": "81.4%"}, {"smiles": "NC(N)=N/N=C/c1ccccc1", "growth": "86.9%"}, {"smiles": "COc1ccc(Nc2ncnc3c2sc2nc(C)cc(C)c23)cc1", "growth": "99.2%"}, {"smiles": "Clc1ccc(-c2nc(Br)cn3ccnc23)cc1", "growth": "73%"}, {"smiles": "CCCCCCCCCCCCCCCc1cc(O)ccc1[N+](=O)[O-]", "growth": "72.9%"}, {"smiles": "CCOC(=O)c1ccccc1SC(C[N+](=O)[O-])c1ccccc1", "note": "(configuration not stated)", "growth": "92.5%"}, {"smiles": "COc1ccc(OC)c(Nc2nc(-c3c(C)nc4sccn34)cs2)c1", "growth": "73.7%"}, {"smiles": "CC1=NOCC(=O)N1", "growth": "96.3%"}, {"smiles": "CC(C)CC(NC(=O)OCC1c2ccccc2-c2ccccc21)C(=O)O", "note": "(configuration not stated)", "growth": "86.6%"}, {"smiles": "COc1ccc(C2=Nn3c(nnc3-c3ccc(Cl)cc3N)SC2)cc1", "growth": "92.9%"}, {"smiles": "Nc1c(C(=O)c2ccc(Br)cc2)sc2nc3c(cc12)CCCC3", "growth": "105%"}, {"smiles": "O=C(N=Nc1c(Cl)c(O)c2ccccc2c1O)C(=O)Nc1cccc(C(F)(F)F)c1", "growth": "54.6%"}, {"smiles": "CCCCn1c(C)nc2ccc(Nc3nc(Cl)nc4nc[nH]c34)cc21", "growth": "60.5%"}, {"smiles": "Cc1cc(C)c2c(n1)sc1c(Nc3ccc(OCc4ccccc4)cc3)ncnc12", "growth": "97.5%"}, {"smiles": "COc1ccc(/C=C2\\CCCC3=C2N=C2SC(C)=NN2C3c2ccc(OC)c(OC)c2)cc1OC", "note": "(configuration not stated)", "growth": "26.1%"}, {"smiles": "COc1cccc(Cn2c(-c3nonc3NC(C)=O)nc3ccccc32)c1", "growth": "24%"}, {"smiles": "Cc1cc(C)c2c(n1)sc1c(Nc3ccc(Cl)cc3Cl)ncnc12", "growth": "12.9%"}, {"smiles": "COc1cc(C(=O)/C=C/c2cn(-c3ccccc3)nc2-c2cccc(Nc3ccnc4cc(Cl)ccc34)c2)cc(OC)c1OC", "growth": "103%"}, {"smiles": "O=c1c2sc3ncc(Cl)cc3c2nnn1-c1cccc(Cl)c1", "growth": "67.4%"}, {"smiles": "Cc1ccc(C2CC(c3cccs3)=NN2c2ccc(S(N)(=O)=O)cc2)s1", "note": "(configuration not stated)", "growth": "86.7%"}, {"smiles": "COc1cc(C2C=C(C)N=C3SC=NN32)cc(OC)c1OC", "note": "(configuration not stated)", "growth": "99%"}, {"smiles": "COc1ccc2cc(-c3nc(C)c(C(C)=O)c(-c4ccc(C)cc4)n3)ccc2c1", "growth": "79.5%"}, {"smiles": "C=CCn1c(C)nc2cc(Nc3nc(N4CCOCC4)nc4nc[nH]c34)ccc21", "growth": "93.8%"}, {"smiles": "O=C1C(Cl)=C(N/N=c2/[nH][nH]/c(=N/NC3=C(Cl)C(=O)c4ccccc4C3=O)c3ccccc23)C(=O)c2ccccc21", "growth": "104%"}, {"smiles": "Cc1ccc2cc3c(NC(=O)c4cccnc4)nn(C)c3nc2c1", "growth": "85.7%"}, {"smiles": "Cc1ccc(-c2nc3ccccc3c(=O)n2/N=C/c2cccc3ccccc23)cc1", "growth": "54.4%"}]}, {"system": "A498 renal", "assay": "NCI-60 one-dose screen, 48 h (100 = growth as untreated, 0 = no growth, -100 = all killed)", "details": "10 µM unless noted", "values": [{"smiles": "c1ccc2c(Cc3csc4ccccc34)csc2c1", "growth": "107%"}, {"smiles": "COc1ccc(-c2[nH]nc(N)c2-c2cc(OC)c(OC)c(OC)c2)cc1", "growth": "-8.24% (active)"}, {"smiles": "Cc1nc2ccc(Nc3nc(NCCN4CCOCC4)nc(Nc4ccc(F)cc4)n3)cc2n1Cc1ccccc1", "growth": "-13.9% (active)"}, {"smiles": "COc1ccc(C2CC(c3ccc(Nc4ccnc5cc(Cl)ccc45)cc3)=NN2c2ccccc2)cc1", "note": "(configuration not stated)", "growth": "49.7%"}, {"smiles": "CCCCn1c(C)nc2cc(Nc3nc(Cl)nc4nc[nH]c34)ccc21", "growth": "26%"}, {"smiles": "COc1ccc(C(=O)/C=C/c2cn(-c3ccccc3)nc2-c2cccc(Nc3ccnc4cc(Cl)ccc34)c2)cc1", "growth": "94.8%"}, {"smiles": "Clc1ccc(Nc2ncnc3c2sc2ncccc23)c(Cl)c1", "growth": "26.7%"}, {"smiles": "Nc1nonc1-c1nc2ccccc2n1Cc1ccc(F)cc1", "growth": "42.1%"}, {"smiles": "CC(C)(C)c1ccc(Cn2c(-c3nonc3N)nc3ccccc32)cc1", "growth": "80.1%"}, {"smiles": "COC1=CC(c2ccc[nH]2)=N/C1=C\\c1[nH]c(C)c(C(=O)CCCCCCCCC(=O)O[C@H]2CC[C@H]3C4CCc5cc(O)ccc5C4CC[C@]23C)c1C", "note": "(some centres not stated)", "growth": "-0.91% (active)"}, {"smiles": "CCCOC(=O)C1c2cc3c(cc2CC(C)C1C(=O)OCCC)OCO3", "note": "(configuration not stated)", "growth": "99.8%"}, {"smiles": "Fc1ccc(-c2ccnc3nc(-c4ccncc4)nn23)cc1", "growth": "83.8%"}, {"smiles": "COc1cc(C2CC(c3cccc(Nc4ccnc5cc(Cl)ccc45)c3)=NN2c2ccccc2)cc(OC)c1OC", "note": "(configuration not stated)", "growth": "73.3%"}, {"smiles": "COc1cc(C2CC(c3ccc(Cl)cc3)=NN2C=O)ccc1OS(=O)(=O)c1ccc(C)cc1", "note": "(configuration not stated)", "growth": "74.1%"}, {"smiles": "NC(N)=N/N=C/c1ccccc1", "growth": "97.7%"}, {"smiles": "COc1ccc(Nc2ncnc3c2sc2nc(C)cc(C)c23)cc1", "growth": "91%"}, {"smiles": "Clc1ccc(-c2nc(Br)cn3ccnc23)cc1", "growth": "76.6%"}, {"smiles": "CCCCCCCCCCCCCCCc1cc(O)ccc1[N+](=O)[O-]", "growth": "98%"}, {"smiles": "CCOC(=O)c1ccccc1SC(C[N+](=O)[O-])c1ccccc1", "note": "(configuration not stated)", "growth": "87%"}, {"smiles": "COc1ccc(OC)c(Nc2nc(-c3c(C)nc4sccn34)cs2)c1", "growth": "30.7%"}, {"smiles": "CC1=NOCC(=O)N1", "growth": "111%"}, {"smiles": "CC(C)CC(NC(=O)OCC1c2ccccc2-c2ccccc21)C(=O)O", "note": "(configuration not stated)", "growth": "95%"}, {"smiles": "COc1ccc(C2=Nn3c(nnc3-c3ccc(Cl)cc3N)SC2)cc1", "growth": "118%"}, {"smiles": "Nc1c(C(=O)c2ccc(Br)cc2)sc2nc3c(cc12)CCCC3", "growth": "70.9%"}, {"smiles": "O=C(N=Nc1c(Cl)c(O)c2ccccc2c1O)C(=O)Nc1cccc(C(F)(F)F)c1", "growth": "84.9%"}, {"smiles": "CCCCn1c(C)nc2ccc(Nc3nc(Cl)nc4nc[nH]c34)cc21", "growth": "-0.303% (active)"}, {"smiles": "Cc1cc(C)c2c(n1)sc1c(Nc3ccc(OCc4ccccc4)cc3)ncnc12", "growth": "78.3%"}, {"smiles": "COc1ccc(/C=C2\\CCCC3=C2N=C2SC(C)=NN2C3c2ccc(OC)c(OC)c2)cc1OC", "note": "(configuration not stated)", "growth": "52.2%"}, {"smiles": "COc1cccc(Cn2c(-c3nonc3NC(C)=O)nc3ccccc32)c1", "growth": "-0.794% (active)"}, {"smiles": "Cc1cc(C)c2c(n1)sc1c(Nc3ccc(Cl)cc3Cl)ncnc12", "growth": "15.6%"}, {"smiles": "COc1cc(C(=O)/C=C/c2cn(-c3ccccc3)nc2-c2cccc(Nc3ccnc4cc(Cl)ccc34)c2)cc(OC)c1OC", "growth": "99.6%"}, {"smiles": "O=c1c2sc3ncc(Cl)cc3c2nnn1-c1cccc(Cl)c1", "growth": "63.1%"}, {"smiles": "Cc1ccc(C2CC(c3cccs3)=NN2c2ccc(S(N)(=O)=O)cc2)s1", "note": "(configuration not stated)", "growth": "89.9%"}, {"smiles": "COc1cc(C2C=C(C)N=C3SC=NN32)cc(OC)c1OC", "note": "(configuration not stated)", "growth": "90.9%"}, {"smiles": "COc1ccc2cc(-c3nc(C)c(C(C)=O)c(-c4ccc(C)cc4)n3)ccc2c1", "growth": "83%"}, {"smiles": "C=CCn1c(C)nc2cc(Nc3nc(N4CCOCC4)nc4nc[nH]c34)ccc21", "growth": "37.5%"}, {"smiles": "O=C1C(Cl)=C(N/N=c2/[nH][nH]/c(=N/NC3=C(Cl)C(=O)c4ccccc4C3=O)c3ccccc23)C(=O)c2ccccc21", "growth": "57%"}, {"smiles": "Cc1ccc2cc3c(NC(=O)c4cccnc4)nn(C)c3nc2c1", "growth": "91.7%"}, {"smiles": "Cc1ccc(-c2nc3ccccc3c(=O)n2/N=C/c2cccc3ccccc23)cc1", "growth": "109%"}]}]}
